The entries come from a sample that favours the strongest signals as a whole.
What was measured:
Experiment in all cases: glycan array binding signal (z-score within array); higher = stronger binding
Conditions in all cases: glycan notation: IUPAC condensed, linker removed
[1] = biological target: Fuc(a1-2)Gal(b1-3)GalNAc(b1-3)Gal
Outline: (§1)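 Negative Z-scores can be read as non-binding. The Z-score is calculated within each array and then averaged across arrays of one protein sequence at different concentrations or buffers and across linkers. Arrays, 3228 in all, were curated from the Consortium for Functional Glycomics database and kept only where the protein sequence was available.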

Fuc(a1-2)Gal(b1-4)GlcNAc = biological target: Fuc(a1-2)Gal(b1-4)GlcNAc
Outline: as §1

[2] = biological target: Fuc(a1-2)Gal(b1-4)[Fuc(a1-3)]GlcNAc
Outline: as §1

[3] = biological target: Fuc(a1-2)Gal(b1-4)[Fuc(a1-3)]GlcNAc(b1-3)Gal(b1-4)[Fuc(a1-3)]GlcNAc(b1-3)Gal(b1-4)[Fuc(a1-3)]GlcNAc
Outline: as §1

[4] = biological target: Fuc(a1-2)[GalNAc(a1-3)]Gal(b1-4)[Fuc(a1-3)]GlcNAc
Outline: as §1

[5] = biological target: Gal(b1-3)GalNAc(b1-4)Gal(b1-4)Glc
Outline: as §1

[6] = biological target: Gal(b1-3)GlcNAc(b1-3)Gal(b1-3)GlcNAc
Outline: as §1

[7] = biological target: Gal(b1-4)GlcNAc(b1-2)Man(a1-3)Man(b1-4)GlcNAc(b1-4)GlcNAc
Outline: as §1

[8] = biological target: Gal(b1-4)GlcNAc(b1-2)Man(a1-3)[Gal(b1-4)GlcNAc(b1-2)Man(a1-6)]Man(b1-4)GlcNAc(b1-4)GlcNAc
Outline: as §1

[9] = biological target: Gal(b1-4)GlcNAc(b1-6)GalNAc
Outline: as §1

Gal3S(b1-4)GlcNAc = biological target: Gal3S(b1-4)GlcNAc
Outline: as §1

Gal3S(b1-4)GlcNAc6S = biological target: Gal3S(b1-4)GlcNAc6S
Outline: as §1

Gal6S(b1-4)GlcNAc6S = biological target: Gal6S(b1-4)GlcNAc6S
Outline: as §1

Glc(a1-4)Glc = biological target: Glc(a1-4)Glc
Outline: as §1

[10] = biological target: GlcNAc(a1-4)Gal(b1-4)GalNAc
Outline: as §1

[11] = biological target: GlcNAc(a1-4)Gal(b1-4)GlcNAc(b1-3)Gal(b1-4)GlcNAc
Outline: as §1

[12] = biological target: GlcNAc(b1-2)Man(a1-3)[GlcNAc(b1-2)Man(a1-6)]Man(b1-4)GlcNAc(b1-4)[Fuc(a1-6)]GlcNAc
Outline: as §1

GlcNAc(b1-3)GalNAc = biological target: GlcNAc(b1-3)GalNAc
Outline: as §1

[13] = biological target: GlcNAc(b1-3)[GlcNAc(b1-6)]Gal(b1-4)GlcNAc
Outline: as §1

Kdn(a2-3)Gal(b1-3)GalNAc = biological target: Kdn(a2-3)Gal(b1-3)GalNAc
Outline: as §1

[14] = biological target: Man(a1-2)Man(a1-6)[Man(a1-3)]Man(a1-6)[Man(a1-2)Man(a1-2)Man(a1-3)]Man(b1-4)GlcNAc(b1-4)GlcNAc
Outline: as §1

[15] = biological target: Neu5Ac(a2-3)Gal(b1-3)GlcNAc6S
Outline: as §1

[16] = biological target: Neu5Ac(a2-3)Gal(b1-4)GlcNAc(b1-6)[Neu5Ac(a2-3)Gal(b1-3)]GalNAc
Outline: as §1

[17] = biological target: Neu5Ac(a2-3)Gal(b1-4)GlcNAc6S
Outline: as §1

[18] = biological target: Neu5Ac(a2-3)Gal(b1-4)[Fuc(a1-3)]GlcNAc(b1-3)Gal(b1-4)GlcNAc
Outline: as §1

[19] = biological target: Neu5Gc(b2-6)Gal(b1-4)GlcNAc
Outline: as §1

B1: GALT1 615 (Arabidopsis thaliana), Q8L7F9 (protein)
chain: DPMRGSHHHHHHGMASMTGGQQMGRDLYDDDDKSRLQKPYITAAASVVVTPNTTLPMEWLRITLPDFMKEARNTQEAISGDDIAVVSGLFVEQNVSKEEREPLLTWNRLESLVDNAQSLVNGVDAIKEAGIVWESLVSAVEAKKLVDVNENQTRKGKEELCPQFLSKMNATEADGSSLKLQIPCGLTQGSSITVIGIPDGLVGSFRIDLTGQPLPGEPDPPIIVHYNVRLLGDKSTEDPVIVQNSWTASQDWGAEERCPKFDPDMNKKVDDLDECNKMVGGEINRTSSTSLQSNTSRGVPVAREASKHEKYFPFKQGFLSVATLRVGTEGMQMTVDGKHITSFAFRDTLEPWLVSEIRITGDFRLISILA
[1]
  glycan array binding signal (z-score): 8.63
Fuc(a1-2)Gal(b1-4)GlcNAc
  glycan array binding signal (z-score): -0.374
[2]
  glycan array binding signal (z-score): 4.77
[3]
  glycan array binding signal (z-score): 1.95
[4]
  glycan array binding signal (z-score): 1.82
[5]
  glycan array binding signal (z-score): -0.508
[6]
  glycan array binding signal (z-score): -0.271
[7]
  glycan array binding signal (z-score): -0.484
[8]
  glycan array binding signal (z-score): 0.081
[9]
  glycan array binding signal (z-score): -0.439
Gal3S(b1-4)GlcNAc
  glycan array binding signal (z-score): -0.208
Gal3S(b1-4)GlcNAc6S
  glycan array binding signal (z-score): -0.044
Gal6S(b1-4)GlcNAc6S
  glycan array binding signal (z-score): -0.309
Glc(a1-4)Glc
  glycan array binding signal (z-score): 3.74
[10]
  glycan array binding signal (z-score): 8
[11]
  glycan array binding signal (z-score): -0.46
[12]
  glycan array binding signal (z-score): 6.45
GlcNAc(b1-3)GalNAc
  glycan array binding signal (z-score): -0.386
[13]
  glycan array binding signal (z-score): -0.348
Kdn(a2-3)Gal(b1-3)GalNAc
  glycan array binding signal (z-score): -0.772
[14]
  glycan array binding signal (z-score): -0.415
[15]
  glycan array binding signal (z-score): -0.079
[16]
  glycan array binding signal (z-score): -0.225
[17]
  glycan array binding signal (z-score): -0.078
[18]
  glycan array binding signal (z-score): 0.904
[19]
  glycan array binding signal (z-score): -0.419

From the supplement of paper PMC8728848
